Results published in PubChem BioAssay AID1259422 (The Scripps Research Institute Molecular Screening Center, 2018).
Several values for one entry are separate records, joined by “and”; a condition that tells them apart may be missing. Equal values may be shown once. The campaign covered roughly 640,000 compounds. About 9,300 (1.5%) were called active. Cut-off read from the data, not from the text of the source: active = inhibition above about 32%; inactive = the rest. The sample as a whole holds a higher share of actives than the screen did.

experiment: TEAD-YAP interaction inhibition, primary screen, TEAD-YAP interaction inhibitor project, luminescence, HEK-TIYL cells (AID 1259422); details: TEAD-Gal4/YAP UAS-luciferase luminescence, at 9.12 µM, stronger effect = higher value;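 note: 0% = median of test compound wells and 100% = reference inhibitor wells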

Q: With COc1ccc(/C=N/NC(=O)COc2ccc(Cl)cc2Br)cc1OC as the molecule, how does the inhibition read?
A: 8.94% (inactive)

Q: For CCN1CCN(c2cc(Nc3cc(OC)c(OC)c(OC)c3)c3c4c(onc24)-c2ccccc2C3=O)CC1, which inhibition is on record?
A: 5.58% (inactive)

Q: For COc1c(C)c2c(c(O)c1C/C=C(\C)CCC(=O)O)C(=O)OC2, which inhibition is on record?
A: 39.5% (active) and 67.1% (active)

Q: With O=C(Cn1cnc2c(nnn2-c2cccc(F)c2)c1=O)N1CCCCC1 as the molecule, how does the inhibition read?
A: 6.15% (inactive)

Q: Which inhibition does the source give for O=C(O)CCn1c(-c2ccccc2)csc1=Nc1ccccc1 here?
A: -48.6% (inactive)

Q: Which inhibition does the source give for CC(=O)Nc1cc(-c2nc3cc(C(C)C)ccc3o2)ccc1Cl here?
A: -35.8% (inactive)

Q: For CCOC(=O)C1=C(C)N=c2s/c(=C\c3ccc(-c4ccc([N+](=O)[O-])cc4OC)o3)c(=O)n2C1c1ccccc1 (centres undefined), which inhibition is on record?
A: -12.5% (inactive)

Q: Which inhibition does the source give for O=C(NC1CCCC1)c1ccc(N2CCC(NCCc3ccco3)CC2)cc1 here?
A: -1.18% (inactive)

Q: For Cc1c(/C=N\NC(=O)c2cc3ccccc3o2)c2ccccc2n1C, which inhibition is on record?
A: 49.3% (active)

Q: For CCOC(=O)C1(Cc2cccc(F)c2)CCN(CCO)CC1, which inhibition is on record?
A: 2.96% (inactive)

Q: For CC(C)c1ccc(CN[C@H]2C[C@H]3C(=O)N[C@H]([C@H](C)O)C(=O)N3C2)cc1, which inhibition is on record?
A: 1.15% (inactive)

Q: With NS(=O)(=O)c1ccc(CCNC(=S)Nc2ccccc2F)cc1 as the molecule, how does the inhibition read?
A: 0.39% (inactive)

Q: Which inhibition does the source give for Cc1cccc(N2C(=O)NC(=O)/C(=C\c3ccc(I)o3)C2=O)c1C here?
A: -0.13% (inactive)

Q: Which inhibition does the source give for Cn1cc(S(=O)(=O)O)cc1-c1nc2ccccc2n1C here?
A: 9.5% (inactive)

Q: For CN(c1ccc2nc3ccccc3c(=O)n2n1)C1CCCCC1, which inhibition is on record?
A: 89.7% (active)

Q: For COc1ccc(CNc2c(-c3ccccc3O)nc3cnccn23)cc1, which inhibition is on record?
A: 67.4% (active)

Q: Which inhibition does the source give for CCOc1ccc(-c2cc(C(=O)N/N=C/c3c[nH]c4ccccc34)[nH]n2)cc1 here?
A: 55.9% (active)

Q: With CC(Nc1nc2c(c(=O)[nH]c(=O)n2C)n1Cc1ccccc1)c1ccccc1 (centres undefined) as the molecule, how does the inhibition read?
A: 0.86% (inactive)

Q: Which inhibition does the source give for CCC(C)N1C(=O)C2C(C(=O)Nc3ccc(F)c(Cl)c3)C3C=CC2(O3)C1C(=O)NC1CCCC(C)C1C (centres undefined) here?
A: -20.7% (inactive)

Q: For Cc1ccc(C(=O)NCCNc2ccc([N+](=O)[O-])cc2)cc1, which inhibition is on record?
A: 1.76% (inactive)

Q: Which inhibition does the source give for Cc1cccc(N2CCN(C(=O)c3cccc(C#N)c3)CC2C)c1 (centres undefined) here?
A: 41.6% (active)

Q: For COCc1ccc(-c2ccc(OC3CCN(c4ncnc5nc[nH]c45)CC3)cc2)cc1, which inhibition is on record?
A: -7.79% (inactive)

Q: For CCNC(=O)C1CCN(c2nc(C)cc(C)n2)CC1, which inhibition is on record?
A: -5.09% (inactive)

Q: With CC1=Nc2cc(C(=O)O)ccc2Sc2ccccc21 as the molecule, how does the inhibition read?
A: -2.24% (inactive)
